From PubChem BioAssay AID1159580 (chemical genetic matrix, 2015)
“And” between values parts separate entries of the source, which are not always exact repeats. Equal entries are not always repeated. Hit rate of the full screen: of about 5,500 compounds, about 2,000 (36%) were called active. About 18% were inconclusive and are not listed. No stated cut-off is given here; in the data, active means normalized growth mostly below about 0.91 (no sharp cut-off); inconclusive means no clear call, values can overlap the other calls; inactive means mostly above about 0.92. The list shows a part of the results.

Experiment: chemical genetic growth profiling, strain panel (AID 1159580);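 further: tested at 20 µM; growth read once vehicle control cultures reached saturation at 30 °C; 1 = growth at the plate median or of vehicle wells; lower values mean less growth of the strain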
Conditions: growth OD

Measured: normalized growth

O=C1C(=O)c2ccccc2C(O)=C1C1CCC(c2ccc(Cl)cc2)CC1 (configuration not stated)
active: S. cerevisiae deletion strains, locus YNL307C, strain MCK1, hits give low values 0.836
inactive: S. cerevisiae deletion strains, locus YAL013W, strain DEP1, hits give low values 1.01 | S. cerevisiae deletion strains, locus YBR021W, strain FUR4, hits give low values 0.992 | S. cerevisiae deletion strains, locus YBR229C, strain ROT2, hits give low values 0.985 | S. cerevisiae deletion strains, locus YCL029C, strain bik1, hits give low values 0.992 | S. cerevisiae deletion strains, locus YDL035C, strain GPR1, hits give low values 0.993 | S. cerevisiae deletion strains, locus YDL074C, strain BRE1, hits give low values 0.975 | S. cerevisiae deletion strains, locus YDL101C, strain DUN1, hits give low values 0.996 | S. cerevisiae deletion strains, locus YDL134C, strain PPH21, hits give low values 0.983 | S. cerevisiae deletion strains, locus YDL185W, strain tfp1, hits give low values 1.01 | S. cerevisiae deletion strains, locus YDL192W, strain arf1, hits give low values 0.997 | S. cerevisiae deletion strains, locus YDR101C, strain arx1, hits give low values 0.991 | S. cerevisiae deletion strains, locus YDR150W, strain NUM1, hits give low values 1.01 | S. cerevisiae deletion strains, locus YDR162C, strain NBP2, hits give low values 0.997 | S. cerevisiae deletion strains, locus YDR318W, strain mcm21, hits give low values 0.98 | S. cerevisiae deletion strains, locus YDR388W, hits give low values 0.981 | S. cerevisiae deletion strains, locus YDR502C, strain sam2, hits give low values 1 | S. cerevisiae deletion strains, locus YEL061C, strain CIN8, hits give low values 0.996 | S. cerevisiae deletion strains, locus YER110C, hits give low values 0.991 | S. cerevisiae deletion strains, locus YER155C, strain BEM2, hits give low values 0.983 | S. cerevisiae deletion strains, locus YER167W, strain BCK2, hits give low values 1.01 | S. cerevisiae deletion strains, locus YGL078C, strain dbp3, hits give low values 1 | S. cerevisiae deletion strains, locus YGL086W, strain mad1, hits give low values 0.988 | S. cerevisiae deletion strains, locus YGL248W, strain PDE1, hits give low values 0.998 | S. cerevisiae deletion strains, locus YGR078C, strain PAC10, hits give low values 0.996 | S. cerevisiae deletion strains, locus YGR135W, strain pre9, hits give low values 0.991 | S. cerevisiae deletion strains, locus YGR229C, strain SMI1, hits give low values 1 | S. cerevisiae deletion strains, locus YGR252W, strain gcn5, hits give low values 0.946 | S. cerevisiae deletion strains, locus YHR030C, strain SLT2, hits give low values 0.998 and 1.01 | S. cerevisiae deletion strains, locus YHR079C, strain IRE1 (second series), hits give low values 0.987 | S. cerevisiae deletion strains, locus YHR079C, strain IRE1, hits give low values 1.01 | S. cerevisiae deletion strains, locus YHR094C, strain hxt1, hits give low values 0.98 | S. cerevisiae deletion strains, locus YHR129C, strain ARP1, hits give low values 0.988 | S. cerevisiae deletion strains, locus YHR200W, strain rpn10, hits give low values 0.981 | S. cerevisiae deletion strains, locus YIL066C, strain RNR3, hits give low values 0.989 | S. cerevisiae deletion strains, locus YIL073C, strain SPO22, hits give low values 0.884 | S. cerevisiae deletion strains, locus YIL125W, strain kgd1, hits give low values 0.996 | S. cerevisiae deletion strains, locus YIR030C, strain dcg1, hits give low values 0.997 | S. cerevisiae deletion strains, locus YJL095W, strain BCK1, hits give low values 0.949 and 1.01 | S. cerevisiae deletion strains, locus YJL134W, strain LCB3, hits give low values 0.988 | S. cerevisiae deletion strains, locus YJL168C, strain set2, hits give low values 0.977 | S. cerevisiae deletion strains, locus YJL187C, strain SWE1 (second series), hits give low values 0.992 | S. cerevisiae deletion strains, locus YJR043C, strain POL32, hits give low values 1 | S. cerevisiae deletion strains, locus YJR066W, strain TOR1, hits give low values 0.963 | S. cerevisiae deletion strains, locus YJR075W, strain HOC1, hits give low values 0.996 | S. cerevisiae deletion strains, locus YKL009W, strain mrt4, hits give low values 0.997 | S. cerevisiae deletion strains, locus YKL068W, hits give low values 0.997 | S. cerevisiae deletion strains, locus YKL085W, strain MDH1 (second series), hits give low values 0.989 | S. cerevisiae deletion strains, locus YKL085W, strain MDH1, hits give low values 0.989 | S. cerevisiae deletion strains, locus YKL190W, strain CNB1, hits give low values 0.99 | S. cerevisiae deletion strains, locus YKR001C, strain vps1, hits give low values 0.947 | S. cerevisiae deletion strains, locus YLR039C, strain RIC1, hits give low values 0.876 | S. cerevisiae deletion strains, locus YLR058C, strain SHM2, hits give low values 0.988 | S. cerevisiae deletion strains, locus YLR102C, strain apc9, hits give low values 0.988 | S. cerevisiae deletion strains, locus YLR113W, strain HOG1, hits give low values 1.05 | S. cerevisiae deletion strains, locus YLR262C, strain YPT6, hits give low values 0.936 | S. cerevisiae deletion strains, locus YLR268W, strain sec22, hits give low values 0.972 | S. cerevisiae deletion strains, locus YLR330W, strain CHS5, hits give low values 0.988 | S. cerevisiae deletion strains, locus YLR342W, strain FKS1 (second series), hits give low values 0.951 | S. cerevisiae deletion strains, locus YLR371W, strain rom2, hits give low values 1 | S. cerevisiae deletion strains, locus YLR418C, strain cdc73, hits give low values 0.987 | S. cerevisiae deletion strains, locus YML016C, strain PPZ1, hits give low values 0.969 | S. cerevisiae deletion strains, locus YML032C, strain rad52, hits give low values 1.01 | S. cerevisiae deletion strains, locus YML124C, strain tub3, hits give low values 0.994 | S. cerevisiae deletion strains, locus YMR078C, strain ctf18, hits give low values 0.974 | S. cerevisiae deletion strains, locus YMR223W, strain ubp8, hits give low values 0.981 | S. cerevisiae deletion strains, locus YMR263W, strain SAP30, hits give low values 0.999 | S. cerevisiae deletion strains, locus YMR307W, strain GAS1, hits give low values 0.924 | S. cerevisiae deletion strains, locus YNL067W, strain RPL9B, hits give low values 0.997 | S. cerevisiae deletion strains, locus YNL128W, strain TEP1, hits give low values 1.01 | S. cerevisiae deletion strains, locus YNL153C, strain GIM3, hits give low values 0.989 | S. cerevisiae deletion strains, locus YNL183C, strain NPR1, hits give low values 0.977 | S. cerevisiae deletion strains, locus YNL233W, strain BNI4, hits give low values 0.987 | S. cerevisiae deletion strains, locus YNL250W, strain rad50, hits give low values 0.997 | S. cerevisiae deletion strains, locus YNL271C, strain bni1, hits give low values 0.991 | S. cerevisiae deletion strains, locus YNL298W, strain CLA4, hits give low values 0.996 | S. cerevisiae deletion strains, locus YNL322C, strain KRE1, hits give low values 1 | S. cerevisiae deletion strains, locus YNR052C, strain pop2, hits give low values 0.982 | S. cerevisiae deletion strains, locus YOL006C, strain TOP1, hits give low values 0.903 | S. cerevisiae deletion strains, locus YOL012C, strain htz1 1.05 | S. cerevisiae deletion strains, locus YOL147C, strain pex11, hits give low values 0.986 | S. cerevisiae deletion strains, locus YOR061W, strain CKA2, hits give low values 0.98 | S. cerevisiae deletion strains, locus YOR069W, strain VPS5, hits give low values 0.991 | S. cerevisiae deletion strains, locus YOR136W, strain idh2, hits give low values 1 | S. cerevisiae deletion strains, locus YOR144C, strain elg1, hits give low values 0.988 | S. cerevisiae deletion strains, locus YOR184W, strain ser1, hits give low values 0.984 | S. cerevisiae deletion strains, locus YOR231W, strain MKK1, hits give low values 1.03 | S. cerevisiae deletion strains, locus YOR316C, strain cot1, hits give low values 0.991 | S. cerevisiae deletion strains, locus YPL055C, strain LGE1, hits give low values 0.996 | S. cerevisiae deletion strains, locus YPL241C, strain CIN2, hits give low values 0.997 | S. cerevisiae deletion strains, locus YPL256C, strain CLN2, hits give low values 1.03 | S. cerevisiae deletion strains, locus YPR119W, strain clb2, hits give low values 0.984 | S. cerevisiae deletion strains, locus YPR141C, strain kar3, hits give low values 1 | S. cerevisiae deletion strains, locus YPR163C, strain tif3, hits give low values 0.993 | S. cerevisiae deletion strains, locus YPR167C, strain met16, hits give low values 0.995 | S. cerevisiae deletion strains, strain wtn01, hits give low values 0.998 | S. cerevisiae strains, strain wild type, hits give low values 0.999
